Active and inactive are the calls of the source. Calls follow the shape of the dose curve; as a rule, active = well fitted curve in the direction sought with a large enough effect in the repeat runs; inconclusive = weak or mixed curves; inactive = flat fitted curve, though single readings scatter.
% is scaled to controls: 0 for no effect and ±100 for the full control effect.

A short description of the test: qHTS assay to test for compound auto fluorescence at 535 nm (green) in HepG2 cells (AID 720675). To be noted: green autofluorescence 485/535 nm, 1 h; series mostly up to 91.3 µM. The text has this: National Center for Advancing Translational Sciences [NCATS]
NIH Chemical Genomics Center [NCGC]
U.S. Environmental Protection Agency [EPA]
National Institutes of Environmental Health Sciences [NIEHS]
National Toxicology Program [NTP]
U.S. Food and Drug Administration [FDA]
Compound auto fluorescence often interferes with screening of the compound library against various biological targets and signaling pathways. Some of these compounds may have fluorophoric properties. Such properties may interfere with the assay outputs resulting in false positives and/or negatives. To decrease such complications and ensure the compound activities are relevant in terms of biological response, the Tox21 10K compound library was screened for auto fluorescence.
From the fluorophores used as reporter signals in our screening assays, the auto fluorescence equivalencies of compounds against three fluorophores have been evaluated: Triamterene, Fluorescein and Rose Bengal sodium for blue, green and red fluorescence, respectively. The fluorescence intensities were measured using Excitation/Emission wavelengths at 405/460nm, 485/535nm and 540/590nm for blue, green and red labels, respectively. This assay includes the green fluorescence data.
Tox21 Assay Protocol Summary:
2,000 HepG2 cells in 5 uL of culture medium (MEM containing 10% FBS) per well were dispensed into black wall/clear bottom 1536-well plates using a Multidrop Combi Dispenser (ThermoFisher Scientific, Waltham, MA). The assay plates were incubated overnight at 37 C to allow cell attachment to the well bottom, followed by the transfer of 23 nL compound or DMSO vehicle by a pintool work station (Kalypsys , San Diego, CA). After the assay plates were incubated for 1 hr at 37 C and 5% CO2, fluorescence intensities in the assay plates were measured by an Envision (PerkinElmer, Shelton, CT) plate reader using three labels for measuring blue, green and red fluorescence at […] 460, 535 and 590 nm respectively.
Background: In qHTS, concentration-response curves come from the screen itself.
In the case of `CC(=O)OCC(=O)[C@@]12OC(C)(C)O[C@@H]1C[C@H]1[C@@H]3C[C@H](F)C4=CC(=O)C=C[C@]4(C)[C@@]3(F)[C@@H](O)C[C@@]12C`, the fluorescence, % of fluorescein control is -0.0438% [at 18.6 µM] (inactive).

`N#C[C@@H]1C[C@@H]2C[C@@H]2N1C(=O)[C@@H](N)C12CC3CC(CC(O)(C3)C1)C2`: the result was inactive.

On to `CNC(=O)N(c1ccccc1)c1ccccc1`, for which the compound was called inactive.

Regarding `CC1=C(C=O)C(C)(C)CCC1`, the compound was classed as inactive.

In the case of `CCC(C)(O)CCC=C(C)C` (stereo not given), the compound was classed as inactive.

`CC(C)CCCC(=O)O`: the call was inactive.

As for `CCCCCCOC(=O)C(C)C`, the result was inactive.

As to `CCC(=O)Oc1ccc(/C(CC)=C(\CC)c2ccc(OC(=O)CC)cc2)cc1`, the result was inactive.

With `CCCc1c(OCCCOc2ccc(OCC(=O)O)cc2)ccc(C(C)=O)c1O`, the result was inactive.

`CCCCCCCCSCCO`: the result was inactive.

For the compound `CCOC(=O)c1ccccc1OC`, the call was inactive.

For the compound `O=C(CS)OCCOC(=O)CS`, the compound was classed as inactive.

For `Brc1cc(-c2ccc(Br)c(Br)c2Br)cc(Br)c1Br`, the result was inactive.

As for `CCCCCCCCCCCCCCC[C@H](O)[C@@H](N)CO`, the call was inactive.

On to `CC1=CC(O)CC(C)(C)C1` (stereo not given), for which the outcome was inactive.

`Cc1ccc(S(=O)(=O)NC2CCCCC2)cc1`: the result was inactive.

`Cc1cc(O)c(C(C)C)cc1Cl`: the compound was classed as inactive.

Turning to `O=[N+]([O-])c1cccc(S(=O)(=O)NCCNS(=O)(=O)c2cccc([N+](=O)[O-])c2)c1`, the compound was called inactive.

As to `CC1CC(O)CC(C)(C)C1` (stereo not given), the result was inactive.

Turning to `O=C(c1ccc(O)cc1)c1ccc(Cl)cc1`, the outcome was inactive.

As for `CCOC(=O)CC(=O)C(=O)OCC`, the outcome was inactive.

As to `NC(=O)N(O)[C@@H]1C=C[C@H](Oc2cccc(Oc3ccc(F)cc3)c2)C1`, the result was inactive.

Regarding `CSc1ccc(Oc2ccc(S(N)(=O)=O)cc2CN(C)C)cc1C`, the result was inactive.

For the compound `[O]=[Bi]`, the fluorescence, % of fluorescein control was 0.162% [at 3.72 µM] (inactive).

Regarding `CC(COc1ccc(C(C)(C)C)cc1)OS(=O)OCCCl` (stereo not given), the compound was classed as inactive.

With `CN1C(=O)CC(C)(c2ccccc2)C1=O` (stereo not given), the result was inactive.

Turning to `Cc1ccccc1N1C(=O)c2cc(S(N)(=O)=O)c(Cl)cc2NC1C` (stereo not given), the call was inactive.

Turning to `C/C=C(\C)C(=O)OCCC(C)CCC=C(C)C` (stereo not given), the call was inactive.

Turning to `C[C@@H]1C[C@H]2[C@@H]3CCC4=CC(=O)C=C[C@]4(C)[C@@]3(F)[C@@H](O)C[C@]2(C)[C@@]1(O)C(=O)CO`, the result was inactive.

Regarding `CC(C)(CCl)c1ccccc1`, the compound was called inactive.

Consider `CC(C)CCCCCOC(=O)CCCCC(=O)OCCCCCC(C)C`, for which the compound was classed as inactive.

With `COC(=O)CC(=O)C(C)(C)C`, the outcome was inactive.

As to `CCc1nn(CCCN2CCN(c3cccc(Cl)c3)CC2)c(=O)n1CCOc1ccccc1`, the outcome was inactive.

Regarding `CN(C(=O)C(Cl)Cl)c1ccc(OC(=O)c2ccco2)cc1`, the compound was called inactive.

For the compound `CC1(C)C2=CCCC(C)(C)[C@]23CC[C@H]1C3`, the compound was called inactive.

Regarding `C[N+]1(C)CCC(=C(c2ccccc2)c2ccccc2)CC1`, the fluorescence, % of fluorescein control was -0.0806% [at 18.6 µM] (inactive).

Regarding `CC1C2CC(CC2C2CCCC(O)C2)C1(C)C` (stereo not given), the result was inactive.

In the case of `CC(=O)[C@H]1CC[C@H]2[C@@H]3C=CC4=CC(=O)CC[C@@]4(C)[C@@H]3CC[C@]12C`, the fluorescence, % of fluorescein control was -0.0643% [at 18.6 µM] (inactive).

In the case of `CC[C@@H]([C@H](C)O)n1ncn(-c2ccc(N3CCN(c4ccc(OC[C@@H]5CO[C@@](Cn6cncn6)(c6ccc(F)cc6F)C5)cc4)CC3)cc2)c1=O`, the compound was called inactive.

`O=C(OCCOCCO)c1ccccc1Nc1cccc(C(F)(F)F)c1`: the fluorescence, % of fluorescein control is 0.199% [at 18.6 µM] (inactive).

Values taken from PubChem BioAssay (Tox21).
